Test results reported in PMC4336329 (PLoS ONE, 2015).
Screen size: about 310,000 compounds; about 14,000 (4.5%) showed an effect of 50% or more. Effects have a minus sign here. The list comes from a sample in which strong results are over-represented; it also holds similar structures and randomly drawn compounds.

The compounds below were run against human ether-à-go-go-related gene (hERG) potassium channel (human, UniProt Q12809) (assay: primary screen, population patch clamp on CHO cells stably expressing hERG; higher = less effect of the substance).
Chain of human ether-à-go-go-related gene (hERG) potassium channel (Q12809 whole entry, looked up): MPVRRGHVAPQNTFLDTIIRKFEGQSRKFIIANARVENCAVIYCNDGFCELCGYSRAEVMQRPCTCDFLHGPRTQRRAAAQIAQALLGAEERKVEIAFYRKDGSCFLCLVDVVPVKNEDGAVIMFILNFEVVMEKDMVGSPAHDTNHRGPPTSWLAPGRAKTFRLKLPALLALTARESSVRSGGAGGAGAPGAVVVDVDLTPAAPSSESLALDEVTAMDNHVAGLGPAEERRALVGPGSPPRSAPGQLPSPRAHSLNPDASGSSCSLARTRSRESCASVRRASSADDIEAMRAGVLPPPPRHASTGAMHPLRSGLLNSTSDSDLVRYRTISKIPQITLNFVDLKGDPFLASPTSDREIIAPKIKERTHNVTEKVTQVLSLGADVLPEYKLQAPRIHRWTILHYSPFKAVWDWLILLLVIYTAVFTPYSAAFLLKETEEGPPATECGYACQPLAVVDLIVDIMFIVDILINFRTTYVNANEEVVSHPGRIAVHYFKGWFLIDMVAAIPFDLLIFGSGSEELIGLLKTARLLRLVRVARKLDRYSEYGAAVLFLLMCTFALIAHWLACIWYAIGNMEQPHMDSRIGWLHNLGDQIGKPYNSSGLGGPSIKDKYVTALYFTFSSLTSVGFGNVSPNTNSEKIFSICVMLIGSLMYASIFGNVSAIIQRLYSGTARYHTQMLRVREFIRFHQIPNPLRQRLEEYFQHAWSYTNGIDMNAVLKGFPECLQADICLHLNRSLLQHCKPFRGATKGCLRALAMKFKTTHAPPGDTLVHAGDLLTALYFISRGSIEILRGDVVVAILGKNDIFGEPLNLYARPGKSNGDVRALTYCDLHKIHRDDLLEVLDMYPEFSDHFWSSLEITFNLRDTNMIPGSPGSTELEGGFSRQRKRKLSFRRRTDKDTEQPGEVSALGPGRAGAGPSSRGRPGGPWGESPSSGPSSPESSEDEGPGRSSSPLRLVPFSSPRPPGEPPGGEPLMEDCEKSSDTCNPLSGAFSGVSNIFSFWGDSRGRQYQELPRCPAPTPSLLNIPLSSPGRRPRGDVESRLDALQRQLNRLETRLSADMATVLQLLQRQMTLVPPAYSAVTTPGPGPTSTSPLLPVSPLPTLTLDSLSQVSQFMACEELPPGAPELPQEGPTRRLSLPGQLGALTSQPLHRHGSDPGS
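Also: peak tail current of the secondary pulse compared with the same well before compound.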

SMILES | hERG current change (%, negative = inhibition) at 10uM [%]
COc1ccc(C(=O)NC2CCc3ccccc32)cc1OC1CCN(C(C)=O)CC1 (stereo not shown) | -0.012
COc1ccc(NC(=O)CN(C)C(=O)c2ccc(NC3CC3)c([N+](=O)[O-])c2)cc1 | -72.8
O=C(Cc1cn(Cc2cccc(Cl)c2)c2ccccc12)N1CCCC1 | -50
Cc1cc(OCC(=O)OCC(=O)Nc2cc(C(F)(F)F)ccc2N2CCOCC2)ccc1Cl | 11.1
CCOC(=O)c1c(C)oc2ccc(O)c(CN3CCCCC3)c12 | -37.4
Cc1ccc2c(c1)N(C(=O)CCC(=O)NCc1cccc(F)c1)CCO2 | -5.21
Cc1cc(N2CCOCC2)nc2ccc(NC(=S)NCCC(C)C)cc12 | -64.1
C=CCn1c(=O)c(C(=O)NCCN(CC)CC)c(O)c2ccccc21.Cl | -19.2
Cc1csc(NC(=O)CSc2nnc(Cc3cccn3C)n2CCc2ccccc2)n1 | -4.35
Cc1ccc(NC(=O)CSc2ccc(-c3ccco3)nn2)c(C)c1 | -24.4
COc1ccc(-c2nc3ccccc3n2OCC(=O)O)cc1 | 18.5
COc1ccc(N2CCN(CCNC(=O)Nc3ccc(C)c(Cl)c3)CC2)cc1 | 15.9
CCCCNC(=O)C1CCN(Cc2ccc(OCc3ccccc3)c(OC)c2)CC1.O=C(O)C(=O)O | -67.2
COc1ccc(N2CCN(CCNC(=O)Nc3cc(Cl)ccc3Cl)CC2)cc1 | 15.6
O=C(O)CCN=C1CCCc2ccccc2N1 | 7.26
Cc1c(/C=N/NC(=O)CNc2ccccc2)c2ccccn2c1C(=O)c1ccncc1 | 0.0344
Cn1c(=O)c2c(nc(Br)n2CCCc2ccccc2)n(C)c1=O | -9.05
CN1CCCC(OC(=O)COc2ccc(Br)cc2)C1.Cl (stereo not shown) | -12.8
COC(=O)CSC1=C(C#N)C(c2ccc(Cl)cc2)C(C(=O)OC)C(=O)N1 (stereo not shown) | 0.571
CCNC(=O)N1CCN(CCCC(c2ccc(F)cc2)c2ccc(F)cc2)CC1.Cl | -82.3

SMILES | hERG current change (%, negative = inhibition) at 10uM [%]
OCC1(CCc2ccccc2)CCN(Cc2c(F)ccc(F)c2F)CC1 | -36.9
CC(=O)N1N=C(c2ccccc2)CC1c1ccccc1[N+](=O)[O-] (stereo not shown) | 2.95
CC(C1CCN(Cc2cn(C)nc2-c2cccc(Cl)c2)CC1)N1CCOCC1 (stereo not shown) | -26.9
O=C(CN1CCN(C/C=C/c2ccccc2)CC1)Nc1ccccc1C(=O)NC1CC1 | -80.5
C/C(=C\c1ccc(C)o1)C(=O)c1c(C)cc(C)[nH]c1=O | 11.5
Cc1oc(-c2cccc3ccccc23)nc1CN1CCC[C@H]1CO | -12.2
CCN(CC)S(=O)(=O)c1cc(C(=O)Nc2cc(C)on2)c(Cl)cc1Cl | 12.3
O=C1c2ccccc2C(=O)N1CCCCSc1nnc2c(Cl)cc(Cl)cn12 | -80.2
Cc1cc(=O)[nH]c(N/N=C/c2ccc(Br)s2)n1 | -13.9
CCOc1ccc(C(=O)C2CCN(CC(=O)Nc3nccs3)CC2)cc1 | -68.3
O=C(NCC1CCCO1)c1cc2c([nH]c3ccccc32)c(-c2cccc(Cl)c2)n1 (stereo not shown) | -20.5
COc1cccc(CC2(CO)CCN(S(=O)(=O)N(C)C)CC2)c1 | 11.9
CN(C)S(=O)(=O)c1ccc(F)c(C(=O)Nc2ccccc2C(=O)NC2CC2)c1 | -38.7
CC(C)N1CCC(N2CCN(Cc3cc(F)ccc3-n3cccn3)CC2CCO)CC1 (stereo not shown) | -8.1
CN1CCN(CC(=O)Nc2ccccc2[N+](=O)[O-])CC1 | -13.2
Cc1ccc(NC2=NC(c3ccc(F)cc3)n3c(nc(C)cc3=O)N2)c(C)c1 (stereo not shown) | 21.8
CC1(c2nnc(Cc3ccccc3)o2)CC(c2cccc([N+](=O)[O-])c2)=NO1 (stereo not shown) | -7.45
O=C(COC(=O)C1(c2ccccc2F)CCCC1)NCc1ccc2c(c1)OCO2 | -6.33
c1coc(C2Nc3ccccc3C3OCCC23)c1 (stereo not shown) | 6.63
CC(C)c1ccc(Nc2nc(Cl)nc(Cl)n2)cc1 | 19.1

SMILES | hERG current change (%, negative = inhibition) at 10uM [%]
COc1cc2c(-c3ccc(O)cc3)nc3c(c(C)nn3-c3ccccc3)c2cc1OC | 11.5
Cc1ccc(S(=O)(=O)N2CCOCC2)cc1NC(=O)C(c1ccc(Cl)cc1)C(C)C (stereo not shown) | 1.8
COc1ccc(NC(=O)CSc2ccc3nnc(-c4ccccn4)n3n2)cc1 | -20.9
O=C1CC(c2ccco2)Cc2nc(N3CCc4ccccc4C3)ncc21 (stereo not shown) | -20.7
O=C(O)Cn1nc(C(F)(F)F)c2c1CCC2 | 20.4
Cc1ccc(NC(=O)Cc2ccc(Cl)c(Cl)c2)cc1S(=O)(=O)N(C)C | 7.88
COc1ccc(CNc2ncc(-c3ccc(Cl)cc3)n2C)c(OC)c1OC.O=C(O)C(=O)O | -47
Cc1ccc(C)c2[nH]c(=O)c(CN(Cc3ccco3)S(=O)(=O)c3ccc4c(c3)OCCO4)cc12 | 9.44
COc1cc(CN(C)Cc2nc3cc(C(F)(F)F)ccc3c(=O)[nH]2)ccc1OC(F)F | -66.5
Cc1ccc(C2=NOC(=O)/C2=C\c2ccc(C)o2)cc1 | 6.75
Cc1cc2nnc(SCC(=O)Nc3cc(S(=O)(=O)N4CCOCC4)ccc3Cl)n2c2ccccc12 | -20.5
COc1ccc(/C=N/NC(=O)c2ccc(Br)cc2)cc1CN1CCOCC1 | -64.8
CCOC(=O)[C@@H]1[C@H]2COc3cc(OC)ccc3[C@@H]2N2C(=O)N(c3cccc(C)c3)C(=O)[C@@]12C | -5.14
CCOc1ccc(NC(=O)CN(C)C(=O)CC2OC(=O)c3ccccc32)cc1OCC (stereo not shown) | 0.75
COc1cccc(C(=O)NC2CCN(CC(=O)Nc3cccc(C)c3C)CC2)c1 | 32.2
CCc1ccc(NC(=O)C(=O)NCCN2CCN(C(=O)c3ccco3)CC2)cc1 | -67
O=C(CSc1cc(Cl)ccc1Cl)Nc1ccc(N2CCOCC2)cc1 | -58.3
O=C(CCC1CCCCC1)NCCN1C2=NC[C@H](Cc3ccccc3)N2C[C@H]1Cc1ccc(O)cc1 | -42
